Records with an inconclusive call do not appear. Active and inactive are the calls of the source. Unless noted, the call rests on the fitted dose curve; in most records, active means well fitted curve in the direction sought with a large enough effect in the repeat runs; inconclusive means weak or mixed curves; inactive means no such curve, though single readings can be large; an effect the other way counts as inactive or inconclusive.
Key:
[1] = biological target: Estrogen receptor beta (Homo sapiens) (UniProt Q92731); experiment: qHTS assay to identify small molecule agonists of the estrogen receptor beta (ER-beta) signaling pathway (AID 1259377; active means well fitted activation curve with a large enough effect in the signal ratio in the repeat runs, not every such curve was filed as active; the % refers to the signal ratio; further: potency means the concentration at half of the fitted maximal effect)
Estrogen receptor beta (Homo sapiens), sequence (Q92731 whole entry, looked up): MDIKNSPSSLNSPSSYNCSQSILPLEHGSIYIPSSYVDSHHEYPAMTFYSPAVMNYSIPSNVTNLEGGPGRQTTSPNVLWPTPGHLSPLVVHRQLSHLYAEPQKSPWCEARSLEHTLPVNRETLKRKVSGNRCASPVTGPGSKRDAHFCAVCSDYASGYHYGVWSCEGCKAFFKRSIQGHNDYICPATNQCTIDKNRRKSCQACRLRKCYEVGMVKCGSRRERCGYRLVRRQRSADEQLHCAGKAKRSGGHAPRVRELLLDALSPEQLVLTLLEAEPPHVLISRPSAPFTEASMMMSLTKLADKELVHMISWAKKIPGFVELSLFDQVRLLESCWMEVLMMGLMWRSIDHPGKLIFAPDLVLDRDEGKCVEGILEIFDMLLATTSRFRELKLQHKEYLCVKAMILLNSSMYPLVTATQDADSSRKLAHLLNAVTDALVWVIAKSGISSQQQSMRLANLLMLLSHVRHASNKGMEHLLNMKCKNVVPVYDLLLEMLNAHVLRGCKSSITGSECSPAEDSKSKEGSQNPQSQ
Summary of the method: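 HEK293T ER-beta-UAS-bla; 2% charcoal-stripped FBS; cells pre-incubated 6 hr, compound 16 hr, 37C/5% CO2; LiveBLAzer B/G FRET substrate 2 h RT; fluorescence intensity read.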

[2] = qHTS assay to identify small molecule agonists of the estrogen receptor beta (ER-beta) signaling pathway - cell viability counter screen (AID 1259380); further: nearly all actives have a fitted effect of over 30% in size; further: potency means the concentration at half of the fitted maximal effect
Summary of the method: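 Luminescence read-out (CellTiter-Glo, 30 min, room temp) taken in the same wells as the beta-lactamase reporter assay; ER-beta-UAS-bla HEK293T cells exposed to DMSO-dissolved compounds for 16 hr at 37C in 2% charcoal-stripped FBS medium.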

[3] = qHTS assay to identify small molecule antagonists of the estrogen receptor beta (ER-beta) signaling pathway - cell viability counter screen (AID 1259382); further: nearly all actives have a fitted effect of over 55% in size; further: potency means the concentration at half of the fitted maximal effect
Summary of the method: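 Luminescent ATP read-out (CellTiter-Glo, 30 min, RT) taken in the same wells as the bla reporter assay. HEK293T ER-beta-UAS-bla cells in 2% charcoal-stripped FBS were exposed to compounds with 1nM E2 for 16 hr at 37C.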

[4] = biological target: Estrogen receptor (Homo sapiens) (UniProt P03372); experiment: qHTS assay to identify small molecule agonists of the estrogen receptor alpha (ER-alpha) signaling pathway in the presence of an antagonist (AID 1259383; calls by dose curve; further: nearly all actives have a fitted effect of over 15% in size; further: potency means the concentration at half of the fitted maximal effect; on activation: top concentration of the series differs between compounds)
Estrogen receptor (Homo sapiens), sequence (P03372 whole entry, looked up): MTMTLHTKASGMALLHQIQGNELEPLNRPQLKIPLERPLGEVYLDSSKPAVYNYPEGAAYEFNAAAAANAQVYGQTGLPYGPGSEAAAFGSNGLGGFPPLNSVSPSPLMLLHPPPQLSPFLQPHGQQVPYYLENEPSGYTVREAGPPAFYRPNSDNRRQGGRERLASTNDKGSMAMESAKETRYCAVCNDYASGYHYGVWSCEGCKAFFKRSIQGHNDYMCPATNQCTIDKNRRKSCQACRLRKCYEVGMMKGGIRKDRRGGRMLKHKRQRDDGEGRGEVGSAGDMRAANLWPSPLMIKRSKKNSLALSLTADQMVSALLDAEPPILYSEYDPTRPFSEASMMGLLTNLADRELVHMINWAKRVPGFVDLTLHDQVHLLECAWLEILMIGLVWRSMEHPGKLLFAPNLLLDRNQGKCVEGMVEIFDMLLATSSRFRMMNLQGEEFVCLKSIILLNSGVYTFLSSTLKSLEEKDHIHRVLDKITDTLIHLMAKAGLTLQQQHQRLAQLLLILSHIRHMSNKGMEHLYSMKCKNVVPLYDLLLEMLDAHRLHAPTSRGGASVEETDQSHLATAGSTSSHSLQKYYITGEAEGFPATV
Summary of the method: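 Luciferase luminescence (ONE-Glo, 30min at room temperature) measured in VM7Luc4E2 cells after 22hr compound exposure at 15 concentrations, with 10.0nM ICI-182,780 final present; cells express endogenous ER-alpha and carry four EREs upstream of luciferase.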

[5] = qHTS assay to identify small molecule agonists or antagonists of the thyroid stimulating hormone receptor (TSHR) signaling pathway - wild type cell line counter screen (AID 1259384; calls by dose curve)
Summary of the method: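 Wild-type Hek293 cells, 800/well, 18 h at 37C, then compound with Ro20-1724 for 30 min RT. cAMP by HTRF (cAMP-d2/anti-cAMP cryptate), 1 h RT, fluorescence read. 15 concentrations, triplicates.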

[6] = biological target: Progesterone receptor (Homo sapiens) (UniProt P06401); experiment: qHTS assay to identify small molecule agonists of the progesterone receptor (PR) signaling pathway (AID 1346784; calls by dose curve; further: nearly all actives have a fitted effect of over 30% in size; further: potency means the concentration at half of the fitted maximal effect)
Progesterone receptor (Homo sapiens), sequence (P06401 whole entry, looked up): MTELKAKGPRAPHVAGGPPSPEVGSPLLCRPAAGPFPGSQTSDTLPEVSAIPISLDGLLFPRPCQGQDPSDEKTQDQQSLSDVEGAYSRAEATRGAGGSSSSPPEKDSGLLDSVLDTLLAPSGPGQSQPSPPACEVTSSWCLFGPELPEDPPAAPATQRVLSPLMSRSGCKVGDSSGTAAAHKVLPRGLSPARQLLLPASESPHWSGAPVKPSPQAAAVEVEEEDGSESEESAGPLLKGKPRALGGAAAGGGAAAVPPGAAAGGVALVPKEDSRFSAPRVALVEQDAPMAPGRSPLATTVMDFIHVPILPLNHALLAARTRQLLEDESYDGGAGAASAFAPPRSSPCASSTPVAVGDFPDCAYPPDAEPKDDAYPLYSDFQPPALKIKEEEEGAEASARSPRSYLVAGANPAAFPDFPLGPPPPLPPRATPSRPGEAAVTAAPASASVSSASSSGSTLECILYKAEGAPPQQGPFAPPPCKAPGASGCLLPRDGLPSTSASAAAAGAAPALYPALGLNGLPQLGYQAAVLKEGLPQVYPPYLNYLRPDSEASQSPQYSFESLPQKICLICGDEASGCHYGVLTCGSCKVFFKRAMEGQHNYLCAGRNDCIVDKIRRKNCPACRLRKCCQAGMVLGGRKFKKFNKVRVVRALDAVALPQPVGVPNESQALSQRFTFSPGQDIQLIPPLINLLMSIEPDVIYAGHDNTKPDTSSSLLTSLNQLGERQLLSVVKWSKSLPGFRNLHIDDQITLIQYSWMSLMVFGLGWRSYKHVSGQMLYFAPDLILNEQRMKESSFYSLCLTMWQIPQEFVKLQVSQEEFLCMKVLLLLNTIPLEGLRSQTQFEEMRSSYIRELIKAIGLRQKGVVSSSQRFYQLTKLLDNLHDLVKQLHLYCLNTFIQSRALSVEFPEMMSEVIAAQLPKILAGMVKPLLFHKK
Summary of the method: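 Beta-lactamase reporter read-out: after 16 hr compound treatment at 37C and a further 2 hr at room temperature with LiveBLAzer B/G FRET substrate, fluorescence was measured in PR-UAS-bla HEK 293T cells grown in 2% charcoal-stripped serum.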

[7] = biological target: Progesterone receptor (Homo sapiens) (UniProt P06401); experiment: qHTS assay to identify small molecule antagonists of the progesterone receptor (PR) signaling pathway (AID 1346795; active means well fitted inhibition curve with a large enough effect in the signal ratio in the repeat runs, not every such curve was filed as active; the % refers to the signal ratio; further: potency means the concentration at half of the fitted maximal effect)
Summary of the method: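 Read-out is fluorescence from the LiveBLAzer B/G FRET substrate, cleaved by a UAS-controlled beta-lactamase in PR-UAS-bla HEK293T cells after 16 hr exposure to compound plus 1 nM promegestone (final), followed by 2 hr at room temperature.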

[8] = qHTS assay to identify small molecule antagonists of the progesterone receptor (PR) signaling pathway - cell viability counter screen (AID 1346798); further: nearly all actives have a fitted effect of over 50% in size; further: potency means the concentration at half of the fitted maximal effect
Summary of the method: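 HEK293T PR-UAS-bla, 2% charcoal-stripped FBS; 4 hr pre-plate; cpd + R5020, 16 h 37C; LiveBLAzer read first; then CellTiter-Glo 30 min RT, luminescence.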

[9] = qHTS assay to identify small molecule antagonists of the TGF-beta/Smad signaling pathway - cell viability counter screen (AID 1346824); further: nearly all actives have a fitted effect of over 50% in size
Summary of the method: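 SBE-bla HEK 293T cells, incubated overnight, then compound plus 0.25 ng/mL TGF-beta1 (stock added) for 5 hr at 37 C. Viability was read in the same wells by CellTiter-Glo luminescence after 30 min at room temperature.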

[10] = qHTS assay to identify small molecule agonists of the TGF-beta/Smad signaling pathway - cell viability counter screen (AID 1346829); further: top concentration of the series differs between compounds; nearly all actives have a fitted effect of over 45% in size
Summary of the method: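 SBE-bla HEK 293T cells plated overnight, compound exposure 5 hr at 37 C. Viability read in the same wells by CellTiter-Glo luminescence after 30 min at room temperature, following the beta-lactamase read.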

[11] = qHTS assay to identify small molecule agonists of the TGF-beta/Smad signaling pathway (AID 1346859; active means well fitted activation curve with a large enough effect in the signal ratio in the repeat runs, not every such curve was filed as active; the % refers to the signal ratio; further: series mostly up to about 77 µM)
Summary of the method: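 SBE-bla HEK 293T, 4,000 cells/well, plated o/n; cpd in DMSO, 5 hr, 37 C/5% CO2; B/G FRET substrate 2 hr RT; ex 405, em 460/530 nm.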

[12] = biological target: Thyrotropin-releasing hormone receptor (Homo sapiens) (UniProt P34981); experiment: qHTS assay to identify small molecule antagonists of the thyrotropin-releasing hormone receptor (TRHR) signaling pathway (AID 1346877; active means well fitted inhibition curve with a large enough effect in the repeat runs, not every such curve was filed as active; further: series mostly up to about 51 µM)
Thyrotropin-releasing hormone receptor (Homo sapiens), sequence (P34981 whole entry, looked up): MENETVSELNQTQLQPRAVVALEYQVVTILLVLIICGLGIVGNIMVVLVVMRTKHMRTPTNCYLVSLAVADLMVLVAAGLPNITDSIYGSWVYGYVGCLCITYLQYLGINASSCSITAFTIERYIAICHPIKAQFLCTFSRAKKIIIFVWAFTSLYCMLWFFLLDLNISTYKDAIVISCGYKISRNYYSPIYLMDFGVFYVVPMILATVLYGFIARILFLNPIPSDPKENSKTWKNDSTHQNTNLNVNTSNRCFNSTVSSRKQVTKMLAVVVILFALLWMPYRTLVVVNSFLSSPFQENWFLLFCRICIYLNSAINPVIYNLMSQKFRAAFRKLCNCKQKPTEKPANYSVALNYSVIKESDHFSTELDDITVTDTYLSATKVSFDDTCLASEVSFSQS
Summary of the method: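 HEK293/TRHR cells, 18 h, 37 °C; Ca2+ dye 2 h; cpd 5 min RT; TRH 1 nM final; fluorescence read 3 min, 1 s intervals; 15 concs, triplicate.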

[13] = biological target: Thyrotropin-releasing hormone receptor (Homo sapiens) (UniProt P34981); experiment: qHTS assay to identify small molecule agonists of the thyrotropin-releasing hormone receptor (TRHR) signaling pathway (AID 1346891; calls by dose curve; further: series mostly up to about 58 µM)
Summary of the method: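 Intracellular calcium rise, read as fluorescence every second for 3 min, served as the agonist signal in dye-loaded HEK293 cells expressing TRHR; each compound ran at 15 concentrations in triplicate.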

[14] = qHTS assay to identify small molecule agonists of the androgen receptor (AR) signaling pathway in the presence of an antagonist - cell viability counter screen (AID 1259379); further: nearly all actives have a fitted effect of over 25% in size; further: potency means the concentration at half of the fitted maximal effect
Summary of the method: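 Viability counter screen: CellTiter-Fluor fluorescence, measured in the same wells as the luciferase read-out. MDA-kb2 cells, 3,000/well, with nilutamide at 3.0uM final and compounds at 15 concentrations, 16 hr at 37C, 0% CO2.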

[15] = biological target: Thyrotropin receptor (Homo sapiens) (UniProt P16473); experiment: qHTS assay to identify small molecule antagonists of the thyroid stimulating hormone receptor (TSHR) signaling pathway (AID 1259385; calls by dose curve; further: nearly all actives have a fitted effect of over 20% in size; further: potency means the concentration at half of the fitted maximal effect)
Thyrotropin receptor (Homo sapiens), sequence (P16473 whole entry, looked up): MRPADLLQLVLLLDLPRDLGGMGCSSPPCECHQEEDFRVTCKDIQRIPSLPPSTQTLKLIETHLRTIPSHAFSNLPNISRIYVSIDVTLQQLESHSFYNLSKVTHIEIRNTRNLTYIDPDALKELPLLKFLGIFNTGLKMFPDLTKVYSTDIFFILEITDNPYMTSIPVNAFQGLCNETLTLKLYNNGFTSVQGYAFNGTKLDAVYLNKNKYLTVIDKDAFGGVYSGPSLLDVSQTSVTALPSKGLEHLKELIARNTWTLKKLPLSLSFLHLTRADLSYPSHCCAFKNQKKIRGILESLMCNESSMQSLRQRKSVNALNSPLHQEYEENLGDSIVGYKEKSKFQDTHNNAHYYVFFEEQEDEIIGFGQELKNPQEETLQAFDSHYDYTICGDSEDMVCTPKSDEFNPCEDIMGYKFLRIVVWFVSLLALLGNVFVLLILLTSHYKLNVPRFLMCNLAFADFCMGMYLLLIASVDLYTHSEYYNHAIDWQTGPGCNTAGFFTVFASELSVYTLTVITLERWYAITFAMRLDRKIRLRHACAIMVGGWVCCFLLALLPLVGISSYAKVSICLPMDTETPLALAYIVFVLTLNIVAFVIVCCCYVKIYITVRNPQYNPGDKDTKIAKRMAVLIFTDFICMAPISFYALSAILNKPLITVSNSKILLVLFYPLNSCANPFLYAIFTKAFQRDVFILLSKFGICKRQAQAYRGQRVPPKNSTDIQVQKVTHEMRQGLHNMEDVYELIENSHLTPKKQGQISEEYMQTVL
Summary of the method: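 TSHR-HEK293 cells (800/well) plated 18 h, then compounds with Ro20-1724 and TSH at 1.5 ng/mL final, 30 min at room temperature. cAMP quantified by HTRF (cAMP-d2/anti-cAMP-cryptate, 1 h); 15 concentrations in triplicate.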

[16] = qHTS assay to identify small molecule agonists of the estrogen receptor alpha (ER-alpha) signaling pathway in the presence of an antagonist - cell viability counter screen (AID 1259386);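 further: cells exposed to compounds for 22 h at 37 °C before the viability read; nearly all actives have a fitted effect of over 30% in size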; further: potency means the concentration at half of the fitted maximal effect
Summary of the method: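 Read-out: CellTiter-Fluor fluorescence after 1hr reagent incubation, measured in the same wells as the luciferase readout. VM7Luc4E2 cells were exposed to 15 compound concentrations with 10.0nM ICI-182,780 for 22hr at 37C.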

[17] = biological target: Estrogen receptor beta (Homo sapiens) (UniProt Q92731); experiment: qHTS assay to identify small molecule antagonists of the estrogen receptor beta (ER-beta) signaling pathway (AID 1259378; active means well fitted inhibition curve with a large enough effect in the signal ratio in the repeat runs, not every such curve was filed as active; the % refers to the signal ratio)
Summary of the method: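 ER-beta-UAS-bla HEK293T cells in 2% charcoal-stripped FBS medium treated with compound plus 1nM final 17-beta-estradiol for 16 hr at 37C. Beta-lactamase reporter read by FRET substrate fluorescence after 2 hours at room temperature.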

[18] = biological target: Androgen receptor (Homo sapiens) (UniProt P10275); experiment: qHTS assay to identify small molecule agonists of the androgen receptor (AR) signaling pathway in the presence of an antagonist (AID 1259381; calls by dose curve; further: nearly all actives have a fitted effect of over 15% in size)
Androgen receptor (Homo sapiens), sequence (P10275 whole entry, looked up): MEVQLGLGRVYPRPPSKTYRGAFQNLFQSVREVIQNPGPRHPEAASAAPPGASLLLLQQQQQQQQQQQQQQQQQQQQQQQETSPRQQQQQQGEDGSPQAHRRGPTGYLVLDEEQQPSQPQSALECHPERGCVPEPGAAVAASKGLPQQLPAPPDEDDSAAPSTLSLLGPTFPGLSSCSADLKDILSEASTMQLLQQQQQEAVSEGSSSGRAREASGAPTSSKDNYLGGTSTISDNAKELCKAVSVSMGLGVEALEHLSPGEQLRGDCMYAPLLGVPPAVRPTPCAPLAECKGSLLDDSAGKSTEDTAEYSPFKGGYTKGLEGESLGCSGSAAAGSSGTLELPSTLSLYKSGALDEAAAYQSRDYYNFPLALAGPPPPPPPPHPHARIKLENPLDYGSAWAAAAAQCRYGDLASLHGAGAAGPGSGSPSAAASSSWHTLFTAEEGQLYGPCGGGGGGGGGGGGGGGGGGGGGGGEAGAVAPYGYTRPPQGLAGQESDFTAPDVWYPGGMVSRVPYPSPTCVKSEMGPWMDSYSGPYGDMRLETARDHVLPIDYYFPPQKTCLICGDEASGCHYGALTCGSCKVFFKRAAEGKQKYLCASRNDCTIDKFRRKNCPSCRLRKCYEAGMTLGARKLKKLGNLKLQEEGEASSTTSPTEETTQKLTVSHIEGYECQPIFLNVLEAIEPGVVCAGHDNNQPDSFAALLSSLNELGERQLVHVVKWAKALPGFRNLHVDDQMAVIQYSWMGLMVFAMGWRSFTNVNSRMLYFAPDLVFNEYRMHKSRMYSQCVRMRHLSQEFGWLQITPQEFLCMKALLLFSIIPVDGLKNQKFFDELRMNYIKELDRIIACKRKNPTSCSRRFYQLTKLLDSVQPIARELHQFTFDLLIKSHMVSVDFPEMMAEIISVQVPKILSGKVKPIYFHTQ
Summary of the method: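 Luciferase read-out (ONE-Glo, 30min room temperature) in MDA-kb2 MMTV-reporter cells; agonist mode run in presence of AR antagonist nilutamide, 3.0uM final. Compounds tested as 15-point series, 16hr exposure at 37C, 0% CO2.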

[19] = qHTS assay to identify small molecule agonists of the progesterone receptor (PR) signaling pathway - cell viability counter screen (AID 1346799; calls by dose curve; further: nearly all actives have a fitted effect of over 45% in size)
Summary of the method: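 Luminescence from CellTiter-Glo, added after the beta-lactamase FRET read in the same wells, gave cytotoxicity in PR-UAS-bla HEK293T cells treated with compounds for 16 hr at 37C.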

Measured: Potency

COC(=O)C1=C(C)NC(C)=C(C(=O)OCCN2CCN(C(c3ccccc3)c3ccccc3)CC2)C1c1cccc([N+](=O)[O-])c1 (stereo unspecified)
not listed: [14] | [15] | [16] | [17] | [18] | [19]
inactive: all other assays above

O=C1CCc2cc(OCCCCc3nnnn3C3CCCCC3)ccc2N1
not listed: [7] | [8] | [10] | [11] | [16] | [17] | [18] | [19]
inactive: all other assays above

C#C[C@]1(OC(C)=O)CC[C@H]2[C@@H]3CCC4=C[C@@H](OC(C)=O)CC[C@@H]4[C@H]3CC[C@@]21C
active: [1] 335 nM | [4] 53.1 nM | [15] 11.9 µM | [6] 23.7 nM
inactive: [14] | [3] | [5] | [9] | [10] | [11]

CC(C)=CCC1=C(O)c2ccccc2C(=O)C1=O
active: [14] 43 µM | [2] 1.53 µM | [16] 43 µM
inactive: [1] | [4] | [6] | [9] | [10] | [11] | [12] | [13]

O=C(O)Cc1ccccc1Nc1c(Cl)cccc1Cl
active: [2] 13.7 µM
not listed: [3] | [19]
inactive: all other assays above

C=CCCC(=O)/C=C/C1C(C)=CCCC1(C)C (stereo unspecified)
not listed: [4] | [5] | [6] | [9] | [10] | [15] | [18]
inactive: all other assays above

O=C1NC(=O)[C@@H]2CC=CC[C@H]12
active: [2] 27.3 µM | [8] 15.4 µM
not listed: [3] | [4] | [7] | [10] | [16] | [18] | [19]
inactive: all other assays above

S=C([S-])NCCNC(=S)[S-].S=C([S-])NCCNC(=S)[S-].[Mn+2].[Zn+2]
inactive: [1] | [14] | [3] | [5] | [15] | [16] | [9] | [11]

CC(=O)Oc1cc2c(s1)CCN(C(C(=O)C1CC1)c1ccccc1F)C2 (stereo unspecified)
not listed: [1] | [7] | [18]
inactive: all other assays above

Cc1ccc(C(C)C)cc2c(C)ccc1-2
not listed: [10] | [18]
inactive: all other assays above

OCC(F)(F)F
not listed: [1] | [4] | [6] | [18]
inactive: all other assays above

Cc1cc(C(C#N)c2ccc(Cl)cc2)c(Cl)cc1NC(=O)c1cc(I)cc(I)c1O (stereo unspecified)
inactive: [1] | [4] | [9] | [10] | [11] | [12] | [13]
active: [2] 11.9 µM | [3] 23.7 µM | [7] 29.8 µM

CC1(C)[C@@H](O)CC[C@]2(C)[C@H]3C(=O)C=C4[C@@H]5C[C@@](C)(C(=O)O)CC[C@]5(C)CC[C@@]4(C)[C@]3(C)CC[C@@H]12
inactive: [1] | [14] | [18] | [3] | [4] | [5] | [8] | [9] | [10] | [12]
active: [7] 60.4 µM

CCCCN(CCCC)CC(O)c1cc(Cl)cc2c1-c1ccc(Cl)cc1/C2=C/c1ccc(Cl)cc1 (stereo unspecified)
active: [2] 29.8 µM
not listed: [3] | [11] | [16] | [17] | [18] | [19]
inactive: all other assays above

C#C[C@]1(O)CC[C@H]2[C@@H]3[C@H](C)CC4=C(CCC(=O)C4)[C@H]3CC[C@@]21C
inactive: [17] | [14] | [2] | [3] | [9] | [10] | [11]
active: [1] 188 nM | [4] 84.1 nM | [6] 18.8 nM

COc1ccc(NC(=O)CC(C)=O)cc1
not listed: [4] | [9] | [18] | [19]
inactive: all other assays above
